Shown are actives, neighbours in structure and some others; about 4.8% of the full set was active somewhere.
ssDAF12 agonist: S. stercoralis DAF-12 activation, primary screen; hit rate 1% among 370,000; activation, % at 6.8 µM; HEK293 ssDAF-12/GRIP1 lit1-tk-luc reporter, luminescence; % of 3 µM dafachronic acid response;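 active means activation above the mean over all tested compounds plus 3 SD, cut at about 0.9% in these data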
DAX1 inh-1: inhibits human nuclear receptor DAX1; P51843; HEK293 Gal4-DAX1 luciferase reporter, luminescence; inhibition, % at 6.75 µM; hit rate 0.99% among 340,000;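 active means inhibition above the mean over all tested compounds plus 3 SD, cut at about 4.2% in these data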;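 further: inhibition shows as a rise in luminescence from relieved DAX1 repression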
hgDAF12 agonist: agonists of H. glycines DAF-12 nuclear receptor | HEK293 GAL4-hgDAF12 UAS-luciferase reporter, agonist luminescence; normalized to butyrate control | activation, % at 6.8 µM | hit rate 1.8% among 370,000;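 active means activation above a cutoff set at the mean of all screened compounds plus 3 SD, cut at about 10% in these data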
DAX1 inh-2: inhibitors of DAX1 repression of SF-1 activated StAR promoter; HEK293T StAR-luciferase reporter, SF-1/DAX-1 repression relief; inhibition, % at 6.8 µM; hit rate 1.1% among 370,000;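 active means inhibition above the mean over all tested compounds plus 3 SD, cut at about 3.6% in these data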;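 further: higher inhibition means more luminescence from relief of DAX-1 repression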
Rev-erbA mod: modulates human Rev-erb alpha binding to DNA; hit rate 0.79% among 370,000; Rev-erbα–FITC-DNA binding, fluorescence polarization, 90 min; activity, % at 10 µM; P20393;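 active means activity above about 14%, limit read from the data; passing the limit was not always enough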
hcDAF-12 act: H. contortus DAF-12 activation, primary screen; hit rate 1.4% among 370,000; AID 652067; activation, % at 6.8 µM; HEK293 hcDAF-12 lit1-tk-luc reporter, luminescence; 0% DMSO, 100% Δ7-dafachronic acid;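 active means activation above the mean of all tested compounds plus 3 SD, cut at about 5.5% in these data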
LXR ag: activates human LXR-beta, counter-screen for hcDAF-12 agonists. shares compounds with hcDAF-12 act. HEK293 Gal4-LXR tk-luc reporter, luminescence, 24 h; normalized: DMSO 0%, positive control 100%. activation, % at 6.8 µM. 3,400 tested, under 10 active;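 active means mean percent activation of the reporter above a cutoff set as the average over tested compounds plus their standard deviation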
Target sequence (P55055 whole entry, looked up, the tested form may be a part): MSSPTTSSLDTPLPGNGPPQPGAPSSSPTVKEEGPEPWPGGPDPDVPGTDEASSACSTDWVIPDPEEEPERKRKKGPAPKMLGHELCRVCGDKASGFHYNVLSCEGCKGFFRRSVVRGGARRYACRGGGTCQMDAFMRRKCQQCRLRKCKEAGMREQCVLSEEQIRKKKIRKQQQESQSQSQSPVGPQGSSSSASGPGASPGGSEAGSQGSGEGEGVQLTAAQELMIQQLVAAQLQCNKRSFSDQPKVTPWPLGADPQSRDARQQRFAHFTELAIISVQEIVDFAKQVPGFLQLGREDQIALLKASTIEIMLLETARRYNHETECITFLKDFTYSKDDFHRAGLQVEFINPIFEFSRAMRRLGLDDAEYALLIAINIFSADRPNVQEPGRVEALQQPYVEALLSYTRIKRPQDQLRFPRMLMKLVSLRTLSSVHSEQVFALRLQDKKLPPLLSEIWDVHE
hcDAF12 conf: hcDAF-12 agonism, confirmation assay | shares compounds with hcDAF-12 act | HEK293 hcDAF-12 lit1-tk-luc reporter, luminescence; % of Δ7-dafachronic acid response | activation, % at 6.8 µM | hit rate 61% among 3,400;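 active means mean activation across triplicate tests above the threshold derived from the earlier primary screen, cut at about 5.5% in these data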
Large screens that a line does not name were inactive (follow-up assays come after a bar, where shown); ! = not active in a repeat.

COCc1cn(-c2ccc3c(c2)[C@@]2(CC(=O)N(C)C2c2ccccc2)C(=O)N3CC(C)C)nn1 (stereo not given in full)	none (no result: DAX1 inh-1)
COc1cccc(-c2cccc3c4c([nH]c23)[C@@H]2C[C@H]3[C@@H](C(=O)N2CC4)[C@H](C)ON3C)c1	none (no result: DAX1 inh-1)
C=CCc1ccccc1OCC(O)CNC1CCCC1 (stereo not given)	hcDAF-12 act 7.2 | LXR ag inactive | hcDAF12 conf inactive
O=C1NCCN1CCN1CCC(c2cn(-c3ccc(F)cc3)c3ccc(Cl)cc23)CC1	none (no result: DAX1 inh-1)
Cc1cccc(C)c1OCCOC(=O)c1n[nH]c2ccccc12	none
Nn1cnc2scc(-c3ccc(Cl)cc3)c2c1=O	ssDAF12 agonist 1.7, hcDAF-12 act 6.9 | LXR ag inactive | hcDAF12 conf inactive
Cc1ccc(C(=O)Nc2cccnc2Cl)cc1Cl	DAX1 inh-1 6.0, hcDAF-12 act 8.0 | LXR ag inactive | hcDAF12 conf inactive
COC(=O)CC#C[C@H](C)[C@@H](NS(C)(=O)=O)C1CCCCC1	none (no result: DAX1 inh-1)
COC(=O)[C@]12C[C@H](CC(=O)NCCCN3CCCC3=O)C(=O)N(Cc3ccc(Cl)cc3Cl)C1=C[C@H](COCc1ccccc1)O[C@@H]2C	none (no result: DAX1 inh-1)
CCCCc1c(-c2ccccc2OC)ncn1Cc1ccccc1C	none (no result: DAX1 inh-1)
COC(=O)[C@]12C[C@H](CC(=O)N3CCN(C(=O)C4CC4)CC3)C(=O)N(CCc3ccc(OC)c(OC)c3)C1=C[C@H](C1CCCC1)O[C@@H]2C	none (no result: DAX1 inh-1)
CCc1noc(C)c1C(=O)Nc1nc2c(F)cc(F)cc2s1	hcDAF-12 act 11 | LXR ag inactive | hcDAF12 conf inactive
CC(C)NC(=O)N[C@@H]1C[C@@H]2O[C@@H](CO)CC[C@@H]2O[C@@H]1CCc1ccc(-c2ccc(F)cc2)cc1	none (no result: DAX1 inh-1)
CCc1ccc2c(COC(=O)CNS(=O)(=O)c3ccc(NC(C)=O)cc3)cc(=O)oc2c1	none
Cc1ccc(S(=O)(=O)N2CCN(C(=O)c3cccn3C)CC2)cc1	none (no result: DAX1 inh-1)
CC1(C)Oc2ccc(NC(=O)C3COc4ccccc4O3)cc2O1 (stereo not given)	ssDAF12 agonist 1.9, hgDAF12 agonist 12, DAX1 inh-2 4.4, hcDAF-12 act 8.9 | LXR ag inactive | hcDAF12 conf 7.6
Clc1ccccc1-c1nc(-c2ccncc2)no1	hcDAF-12 act 7.2! | LXR ag inactive | hcDAF12 conf inactive
CCCN1CCCCC(NC(C)=O)C1=O (stereo not given)	none (no result: DAX1 inh-1)
COCCCN1C(=O)[C@H](CC(=O)N2CCCCC2)[C@]2(C(=O)OC)CCCCC=C12	none (no result: DAX1 inh-1)
CC(=O)Nc1ccc(S(=O)(=O)NCC2CCN(C(=O)C(=O)c3cc4ccccc4o3)CC2)cc1	none (no result: DAX1 inh-1)
CC(=O)NNc1ncnc2ccccc12	DAX1 inh-1 8.7, hcDAF-12 act 10.0 | LXR ag inactive | hcDAF12 conf inactive
CC(=O)C1=C(C)N(Cc2ccc(F)cc2)C(=S)NC1c1ccc(Br)cc1 (stereo not given)	none (no result: DAX1 inh-1)
FC(F)(F)c1ccccc1Cc1c(-c2cccc(Cl)c2)nc2c3ccccc3ccn12	ssDAF12 agonist 1.6, hcDAF-12 act 8.3 (no result: DAX1 inh-1) | LXR ag inactive | hcDAF12 conf inactive
O=C(Nc1ccncc1)c1cccc(S(=O)(=O)N2CCc3ccccc32)c1	none
COc1ccc(NC(=O)c2cc3c(-c4ccc(OC)c(OC)c4)nn(C)c3s2)cc1OC	none
Cc1nc(SCC(=O)NC(C)c2ccccc2)c2oc3ccccc3c2n1 (stereo not given)	none
COC(=O)/C=C(\C)N=Nc1c(O)[nH]c2ccccc12	hcDAF-12 act 7.3 | LXR ag inactive | hcDAF12 conf 6.8
Oc1c(N=Nc2ccc(F)cc2)ccc2ccccc12	hcDAF-12 act 7.4 | LXR ag inactive | hcDAF12 conf 12.3
CC(C)CCNC(=O)C(=O)NCCC1=CCCCC1	hcDAF-12 act 6.7 | LXR ag inactive | hcDAF12 conf inactive
Brc1cccc(-c2nnc(-c3ccccc3)o2)c1	ssDAF12 agonist 1.6, hgDAF12 agonist 10.4, DAX1 inh-2 3.9, hcDAF-12 act 10.9 | LXR ag inactive | hcDAF12 conf 11.2
O=C(COC(=O)CN1C(=O)C2CCCCC2C1=O)Nc1ccc(S(=O)(=O)N2CCOCC2)cc1 (stereo not given)	ssDAF12 agonist 1.5, hcDAF-12 act 8.9 | LXR ag inactive | hcDAF12 conf inactive
COc1ccccc1-c1nnc(-c2ccc(C)cc2)o1	DAX1 inh-1 8.4, hgDAF12 agonist 11.5, hcDAF-12 act 8.0 | LXR ag inactive | hcDAF12 conf 8.5
O=C(Cn1cc(SCc2cccc(Cl)c2)c2ccccc21)N1CCOCC1	hcDAF-12 act 7.8 | LXR ag inactive | hcDAF12 conf inactive
Cc1c(C#N)c(=O)c(-[n+]2ccccc2)c([S-])n1-c1ccc(Cl)cc1	hcDAF-12 act 7.3 | LXR ag inactive | hcDAF12 conf inactive
Cc1ccc(NC(=O)C2Oc3ccccc3OC2C)cc1 (stereo not given)	hcDAF-12 act 9.1 | LXR ag inactive | hcDAF12 conf 6.9
C[C@H]1[C@@H](OC(=O)Nc2ccc(C(F)(F)F)cc2)CC[C@@]23CCCN2C(=O)CCC[C@@H]13	none (no result: DAX1 inh-1, DAX1 inh-2)
CC(C)=N/N=C(/c1ccc([N+](=O)[O-])cc1)C12CN3CN(CN(C3)C1)C2	hcDAF-12 act 6.9 | LXR ag inactive | hcDAF12 conf inactive
O=c1cc[nH]c2c(Cl)cccc12	hcDAF-12 act 7.2 | LXR ag inactive | hcDAF12 conf 5.7
CCOC(=O)N1CCN(C(=O)CSc2nc3c([nH]c4ccccc43)c(=O)n2CC)CC1	hcDAF-12 act 8.3 | LXR ag inactive | hcDAF12 conf inactive
Cc1noc(C)c1S(=O)(=O)N(CC(=O)N1CCn2c1nc1ccccc12)c1ccc(C(C)C)cc1	hcDAF-12 act 8.4 | LXR ag inactive | hcDAF12 conf inactive
c1ccc2c(-c3nc4ncccc4o3)cccc2c1	hcDAF-12 act 8.3 | LXR ag inactive | hcDAF12 conf 5.6
O=C(Nc1cccc(C(F)(F)F)c1)c1scc2c1OCCO2	none
O=C(O)c1cccc(N/N=C/c2cccc3ccccc23)c1	hgDAF12 agonist 13, hcDAF-12 act 7.5 | LXR ag inactive | hcDAF12 conf 11
S=C(SCc1nc(-c2ccc(Cl)cc2)no1)N1CCSCC1	none (no result: DAX1 inh-1)
CCCc1nc2oc3ccccc3c(=O)c2c(=O)n1-c1ccc(C)cc1	ssDAF12 agonist 1.9, hcDAF-12 act 11 (no result: DAX1 inh-1) | LXR ag inactive | hcDAF12 conf 12

Screens from PubChem.
